Data taken from the supplement of paper PMC6555819.

What was measured:
Assay in all cases: PBM binding z-score (relative to random genomic background probes); higher = stronger binding; sequences stand for … in GC…GCGATTGACAGCGTAGAATGAAGG
[1] = tested on: FXR:RXRa (NR concentration 270 nM, RXRa partner concentration 90 nM)
How it was run: (§1)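 On custom Agilent 4×180K arrays, double-stranded probes with 34-nt variable regions carried direct-repeat seeds, single-nucleotide variants, half-site ablations or random human genomic background. Ligand-free nuclear receptor dimers were applied for 1 h, and binding was read with antibodies against each partner (one per run). Binding z-scores come from regression-normalized fluorescence, with the random background probes as reference.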

[2] = tested on: LXRa:RXRa (NR concentration 270 nM, RXRa partner concentration 90 nM)
How it was run: as §1

[3] = tested on: LXRa homodimer (NR concentration 270 nM)
How it was run: as §1

[4] = tested on: LXRb:RXRa (NR concentration 270 nM, RXRa partner concentration 90 nM)
How it was run: as §1

[5] = tested on: LXRb homodimer (NR concentration 270 nM)
How it was run: as §1

[6] = tested on: PPARa:RXRa (NR concentration 270 nM, RXRa partner concentration 90 nM)
How it was run: as §1

[7] = tested on: PPARg:RXRa (NR concentration 180 nM, RXRa partner concentration 90 nM)
How it was run: as §1

[8] = tested on: PPARg:RXRa 270nM:90nM, anti-RXR (NR concentration 270 nM, RXRa partner concentration 90 nM)
How it was run: as §1

[9] = tested on: PPARg:RXRa 30nM:10nM, anti-RXR (NR concentration 30 nM, RXRa partner concentration 10 nM)
How it was run: as §1

[10] = tested on: PPARg:RXRa 90nM:30nM, anti-RXR (NR concentration 90 nM, RXRa partner concentration 30 nM)
How it was run: as §1

[11] = tested on: PPARg:RXRa DBDmut IVT, anti-RXR (DBD mutation: RXRa K156A/R161A, NR concentration 270 nM, RXRa partner concentration 90 nM)
How it was run: as §1

[12] = tested on: PPARg:RXRa IVT, anti-PPARg (NR concentration 270 nM, RXRa partner concentration 90 nM)
How it was run: as §1

[13] = tested on: PPARg DBDmut:RXRa IVT, anti-PPARg (DBD mutation: PPARg1 K132A/R137A, NR concentration 270 nM, RXRa partner concentration 90 nM)
How it was run: as §1

[14] = tested on: PPARg DBDmut IVT, anti-PPARg (DBD mutation: PPARg1 K132A/R137A, NR concentration 270 nM)
How it was run: as §1

[15] = tested on: PPARg homodimer (NR concentration 180 nM)
How it was run: as §1

[16] = tested on: PXR:RXRa (NR concentration 270 nM, RXRa partner concentration 90 nM)
How it was run: as §1

[17] = tested on: PXR homodimer (NR concentration 270 nM)
How it was run: as §1

[18] = tested on: RARa:RXR (NR concentration 270 nM, RXRa partner concentration 90 nM)
How it was run: as §1

[19] = tested on: RARa homodimer (NR concentration 270 nM)
How it was run: as §1

[20] = tested on: RARb:RXRa (NR concentration 270 nM, RXRa partner concentration 90 nM)
How it was run: as §1

Sequence | PBM binding z-score [1] | PBM binding z-score [2] | PBM binding z-score [3] | PBM binding z-score [4] | PBM binding z-score [5] | PBM binding z-score [6] | PBM binding z-score [7] | PBM binding z-score [8] | PBM binding z-score [9] | PBM binding z-score [10] | PBM binding z-score [11] | PBM binding z-score [12] | PBM binding z-score [13] | PBM binding z-score [14] | PBM binding z-score [15] | PBM binding z-score [16] | PBM binding z-score [17] | PBM binding z-score [18] | PBM binding z-score [19] | PBM binding z-score [20]
GATACAGGGTCCGCTAGAGGCCAGAGTATGGAAA | -0.588 | -0.752 | -0.713 | -1.11 | -1.38 | -0.848 | 0.112 | -0.726 | -0.417 | -1.24 | -1.31 | -0.762 | -1.66 | -1.32 | -0.788 | -0.821 | -0.331 | -0.782 | -1.34 | 0.181
AGAATGAGGTTCCCAAAGATCAGGGAAACGCTTG | -0.395 | -0.315 | -0.36 | -0.576 | -0.694 | 0.11 | 0.423 | 0.0468 | 0.142 | 0.0809 | 0.186 | 0.311 | 1.11 | 0.173 | 0.224 | -0.152 | -0.346 | 0.182 | -0.181 | -0.0949
GCTGCTAGGTCAACTGATCGTCAGCTAAAGCTCG | 4.12 | 2.74 | -0.171 | 1.86 | -0.26 | 3.62 | 2.54 | 3.43 | 0.361 | 2.23 | 4.99 | 4.1 | 0.249 | -0.779 | 0.899 | 1.23 | -0.904 | 2.14 | -0.582 | 4.19
CAAACTAGGTCAAAGGTCTAAGTCGAGCCAACCA | 5.29 | 4.37 | 0.54 | 3.21 | 0.734 | 6.51 | 12 | 10 | 9.99 | 11.8 | 8.53 | 8.69 | 8.12 | 5.58 | 7.53 | 3.11 | 0.0192 | 4.84 | 0.718 | 3.91
GCTTACGTGTCAAAGGTTATAGCATGAATAGAAT | 3.42 | 3.02 | -0.0204 | 2.94 | -0.0977 | 5.34 | 9.21 | 8.05 | 7.61 | 9.07 | 1.72 | 3.96 | 0.407 | 0.944 | 3.44 | 2.98 | -0.204 | 4.56 | 0.318 | 2.14
CGTGCAAGGTCAAAGGTCAGTGAAGAGATGACGG | 8.16 | 6.9 | 3.14 | 6.7 | 1.86 | 7.4 | 10.9 | 9.02 | 7.56 | 9.38 | 4.05 | 5.94 | 1.68 | 0.658 | 4.64 | 7.09 | 1.48 | 8.94 | 1.9 | 5.91
ATCGAAAGGACGAAGGTGAGTATACCCACCCGAA | -0.0229 | 0.0207 | -0.291 | -0.347 | -0.118 | -0.0423 | 1.05 | 0.837 | 0.489 | 0.641 | -0.74 | 0.283 | -0.404 | -0.244 | 0.0409 | 0.00854 | -0.3 | -0.0536 | 0.0942 | 1.17
CCTAACAGGCCAATCTGGGTCACTCAAGGCTTGA | 1.06 | 1.75 | 0.16 | 1.19 | -0.0196 | 3.19 | 2.31 | 2.35 | 0.094 | 1.57 | 4.43 | 5.18 | 0.79 | -0.8 | 1.16 | 1.3 | 0.00111 | 1.43 | 0.117 | 1.77
TAGCCTAGGTCATTCAGGGGCCAGTATAGAAAGC | 4.58 | 3.73 | 0.785 | 3.2 | 0.97 | 3.78 | 1.97 | 2.59 | 0.55 | 1.45 | 1.64 | 2.89 | -0.179 | 0.357 | 1.37 | 2.57 | -0.0401 | 2.74 | -0.372 | 3.79
AGTCAAAGTTCACTAGGTGACGTAAGATTCAGCT | 5.44 | 5.36 | 3.15 | 3.09 | 0.835 | 5.06 | 7.82 | 7.04 | 3.81 | 6.5 | 3.75 | 6.05 | 1.29 | 0.955 | 3.29 | 4.22 | 2.57 | 3.34 | 1.67 | 4.87
CCTGCTAGGTCAATGGTCAGCTACAGCAGCTCGC | 3.03 | 2.08 | -0.0038 | 1.55 | -0.217 | 2.98 | 4.03 | 5.1 | 2.52 | 4.92 | 4.55 | 3.95 | -0.354 | -0.419 | 1.53 | 1.04 | -0.299 | 1.64 | -0.404 | 3.58
TGAATGAAGTTATAAGATCAGGGAACGTTGCAAA | -0.521 | -0.697 | -0.369 | -0.457 | -0.454 | -0.296 | 0.116 | -0.239 | 0.157 | -0.0808 | -1.2 | -0.333 | 0.559 | 0.214 | -0.63 | -0.502 | -0.359 | -0.42 | 0.115 | -1.82
CGTCCAAGGTCAAGGTAAGTGAAAGAGACTCGAA | 7.13 | 5.23 | 0.112 | 3.72 | 0.343 | 5.58 | 5.26 | 5.51 | 1.81 | 4.01 | 3.13 | 3.85 | 0.749 | 0.108 | 3.18 | 3.52 | 0.541 | 4.27 | 1.1 | 5.3
ACTTACGGGTCAACGAGGTTATAGAACGCGTATA | 6.52 | 5.29 | 0.693 | 4.56 | 0.433 | 5.87 | 5.23 | 5.55 | 2.2 | 4.21 | 3.53 | 4.42 | 1.71 | 1.43 | 1.66 | 5.08 | 2.8 | 4.99 | 0.996 | 4.35
